The list is not random: actives were taken first. Their share in the collection is about 17%.
HT1080-NT tox: kills 2HG-producing HT-1080-NT fibrosarcoma cells | HT-1080-NT fibrosarcoma viability, CellTiter-Glo ATP luminescence, 48 h | Potency, µM (top dose mostly 46.1 µM), actives largely listed as cytotoxic | 1.6% of 360,000 active;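 further: NT is the 2HG producing partner of a matched IDH1 knockdown line; nearly all actives have a fitted effect of over 55% in size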
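Viability by CellTiter-Glo luminescence after 48 h compound exposure at 37C of HT-1080-NT cells (750/well, RPMI, 5% FBS). % activity scaled between DMSO wells and medium-only wells, then curve-fitted and categorized by curve class.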
HT1080 IDH1KD tx: kills HT-1080 cells with IDH1 knockdown | 2% of 360,000 active | AID 686971 | HT-1080 IDH1 knockdown viability, ATP luminescence, 48 h | Potency, µM (series often up to 46.1 µM), most hits filed as cytotoxic
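IDH1KD HT-1080 cells, 750/well, RPMI + 5% FBS; compound pinned after 2 h settling; 48 h, 37 °C; CellTiter-Glo luminescence; % activity normalised to DMSO and no-cell wells; curves fitted, classed by r2 and efficacy.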
TGFb inhibitor: blocks TGF-b signaling; HepG2 CAGA-GFP TGF-b/SMAD3 reporter, GFP fluorescence, 18 h; TGF-beta stimulated, 500 pg/mL final; Potency, µM (series often up to 46.1 µM), hits mostly inhibitors; 1.2% of 410,000 active; further: nearly all actives have a fitted effect of over 65% in size
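Smad-responsive CAGA-GFP expression was quantified in HEPG2 cells exposed to compounds and 500 pg/mL final TGF-beta for 18 h at 37 degrees C; unstimulated wells defined full inhibition.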
TDP1 cell CPT: growth inhibition of DT40 Tdp1-/-;hTDP1 cells with camptothecin (screen for TDP1 inhibitors); chicken DT40 Tdp1-/-;hTDP1 cells + 20 nM CPT, ATP luminescence, 48 h; Potency, µM (series often up to 46.2 µM), hits mostly inhibitors; 12% of 420,000 active; AID 686979; further: nearly all actives have a fitted effect of over 55% in size
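Chicken DT40 Tdp1-/- cells complemented with human TDP1, 400 cells/well, exposed to compounds plus 20 nM camptothecin for at least 48 h at 37 C; viability read as ATP content by CellTiter-Glo luminescence.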
HepG2 viability: kills HepG2 cells in TGF-b inhibitor counter-screen | HepG2 CAGA-GFP viability, ATP luminescence, 18 h | Potency, µM (top dose mostly 46.1 µM), actives largely listed as cytotoxic | 0.76% of 410,000 active
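HepG2 CAGA-GFP cells (1000/well, DMEM with 1% FBS) received compound, then TGF-beta at 500 pg/mL final, and were incubated 18 hours at 37 degrees C. Viability was read by CellTiter-Glo luminescence. Media-only wells were set as complete cell-killing and DMSO as no toxicity.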
TDP1 cell noCPT: qHTS for Inhibitors of human tyrosyl-DNA phosphodiesterase 1 (TDP1): qHTS in cells in absence of CPT | DT40 Tdp1-/- hTDP1 cells, no CPT, ATP luminescence, 48 h | 15% of 420,000 active | AID 686978, 2013 | Potency, µM (doses to about 46.2 µM), usual class: inhibitors; further: nearly all actives have a fitted effect of over 55% in size
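Seeded 400 DT40-hTDP1 cells/well (vehicle DMSO, no 20 nM CPT); pinned compounds; ≥48 hr at 37 °C; CellTiter-Glo luminescence as viability measure.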
Numbers stand for hits; n = inactive; u = inconclusive; x = no result shown; ! = not active in a repeat; [ ] = dose if it differs, or a comment. The call rests on the fitted dose curve; in most records, active means well fitted curve in the direction sought with a large enough effect; inconclusive means small, poorly fitted or top-dose-only effect, or another doubt; inactive means no such curve, though single readings can be large; an effect the other way counts as inactive or inconclusive.

SMILES	HT1080-NT tox	HT1080 IDH1KD tx	TGFb inhibitor	TDP1 cell CPT	HepG2 viability	TDP1 cell noCPT
CCOC(=O)c1[nH]c(C)c(C(=O)NC(CC)Cc2ccccc2)c1C (stereo not drawn)	x	x	n	u	n	16.4µM
O=C(CN(C(=O)CCC(=O)Nc1ccccn1)c1cccc(F)c1)NCc1ccco1	n	n	n	n	n	n
Cc1ccc(NC(=O)NNC(=O)c2ccc3c(c2)NC(=O)C(C)(C)O3)cc1	n	n	n	n	n	n
CC(C)(C)OC(=O)N1CCC(c2c(C(=O)N3CCN(c4ccccc4F)CC3)cnn2-c2ccccc2Cl)CC1	x	x	u	18µM	n	16µM
O=C(COc1ccccc1C(=O)Nc1ccccc1)c1ccc(F)cc1	n	n	n	u	n	u
CCOc1ccccc1NC(=O)CSc1nc2c(oc3ccccc32)c(=O)n1-c1ccc(F)cc1	x	x	u	8.2µM	n	6.5µM
Cc1ccccc1NC(=O)CN1CCN(C(=O)c2ccco2)CC1	n	n	n	n	n	n
COc1cc2c(cc1NC(=O)c1cc(-c3ccncc3)nc3ccccc13)oc1ccccc12	n	n	n	21µM	n	u
CCOC(=O)N/N=C/C=C/c1ccccc1	n	n	n	n	n	n
COc1ccc(C(C#N)=Cc2cccc(OC)c2OC)cc1	n	n	n	u	n	23µM
CCCc1nc2nc(C)c(NS(=O)(=O)c3ccc([N+](=O)[O-])cc3)c(=O)n2[nH]1	n	n	n	n	n	n
O=C(c1ccco1)N1CCC2(CC1)CCN(c1ccncc1)CC2	x	x	x	u	x	21µM
COc1ccc2nc(NC(=O)c3cc(=O)c4ccccc4o3)sc2c1	x	x	n	n	n	n
COc1cccc(-c2cc3nc(-c4ccccc4)cc(N4CCCC(O)C4)n3n2)c1 (stereo not drawn)	u	u	13µM	u	n	u
CC(=O)NC(=S)Nc1ccc(NC(=O)COc2ccc(C(C)C)cc2)cc1	n	n	u	n	n	n
COc1ccc([N+](=O)[O-])cc1NC(=O)Nc1ccc(OC)c(OC)c1	n	n	n	u	n	u
CN(C)CCn1c2c(c(SCC(=O)Nc3ccc(F)cc3F)nc1=O)CCC2	x	x	u	n	n	n
Cn1cccc1/C=N/NC(=O)c1ccn[nH]1	n	n	n	n	n	n
CSc1ccc(C2Nc3cccc4cccc(c34)N2)cc1	n	n	n	15µM	n	u
COc1ccc(-c2nnc(SCC(=O)NC3CCCc4ccccc43)n2N)cc1 (stereo not drawn)	n	n	n	n	n	n
CCCN(C(=O)c1c(CC)noc1C)c1c(N)n(Cc2ccccc2)c(=O)[nH]c1=O	n	n	n	n	n	n
Cc1cccc(CN2CCN(C3CN(Cc4cn(Cc5cccc(C(F)(F)F)c5)nn4)S(=O)(=O)C3)CC2)c1 (stereo not drawn)	n	n	x	u	x	21µM
Cn1c(=O)c([N+](=O)[O-])c(N2CCSCC2)c2ccccc21	n	n	n	u	n	u
O=C(Nc1cccc(O)c1)c1noc2c1CCc1ccccc1-2	n	n	u	16µM!	n	u
COc1ccc(/C=C2\Sc3ccc(C(=O)NCCN4CCCCCC4)cc3N(C)C2=O)cc1	n	n	u	u	n	23µM
SMILES	HT1080-NT tox	HT1080 IDH1KD tx	TGFb inhibitor	TDP1 cell CPT	HepG2 viability	TDP1 cell noCPT
CC[C@@]1(O)C[C@H](O[C@H]2C[C@H](N(C)C)[C@H](O[C@H]3C[C@H](O)[C@H](O[C@H]4CCC(=O)[C@H](C)O4)[C@H](C)O3)[C@H](C)O2)c2c(cc3c(c2O)C(=O)c2c(O)cccc2C3=O)[C@H]1C(=O)OC	x	x	x	0.21µM	x	0.24µM
COc1ccc(NS(=O)(=O)c2ccc(N3CCOCC3)c(NC(=O)c3ccccc3Cl)c2)cc1	n	n	n	n	n	u
Cc1ccc(NC(=O)COC(=O)c2cccc3c2C(=O)c2ccccc2C3=O)c(C)c1	n	u	n	u	n	u
COc1ccc(C)cc1N1CC(C(=O)Nc2ccccc2N2CCCCC2)CC1=O (stereo not drawn)	n	n	n	u	n	21µM
Cc1cc(C)n(-c2ccc(C(=O)N3CCc4c(cnc(C)c4CNC(=O)c4ccccc4F)C3)cc2)n1	x	x	x	n[9.04 µM]	x	n
COc1ccc(Cc2nnc(SCC(=O)N3CCCCC3)o2)cc1	n	n	n	n	n	23µM
Cn1c(=O)c(-c2cc(F)cc(F)c2)nc2cnc(Oc3cccc(Cl)c3)nc21	x	x	x	n	x	n
O=[N+]([O-])c1ccc(-c2nc(Nc3cccc(O)c3)c3ccccc3n2)cc1	u	u	u	16µM	n	4.1µM
O=C1c2ccccc2C(=O)N1c1cccc(O)c1	x	x	n	n	n	n
CCN1CCc2c(sc(NC(=O)c3ccc(S(=O)(=O)N(C)CC4CCCO4)cc3)c2C(N)=O)C1 (stereo not drawn)	n	n	n	n	n	21µM
CCOC(=O)N1CCN(Cc2nc3cc(NC(=O)C(C)C)ccc3n2C(C)C)CC1	x	x	n	5.2µM	n	2.6µM
Cc1ccc(NC(=O)CN2C(=O)CSc3ccc(S(=O)(=O)N4CCCC4)cc32)cc1F	x	x	u	u	n	23µM
CN(CCOc1ccccc1)CC(=O)Nc1ccc(Br)cc1F	u	u	n	u	n	16µM
CSc1ccc(C(O)c2ncc(-c3ccccc3F)[nH]2)cc1 (stereo not drawn)	n	n	n	29µM	n	u
COc1ccc(CN2C(=O)C(CC(C)C)Nc3ncnc(N4CCOCC4)c32)cc1 (stereo not drawn)	n	n	n	n	n	n
CCOC(=O)c1c(CSc2cccs2)n(C)c2cc(Br)c(O)c(CN(C)C)c12	n	u	u	16.4µM	n	18.4µM
CCOC(=O)c1cnc2cc(C(F)(F)F)ccc2c1Nc1ccc(F)cc1F	x	x	n	u	n	u
CCc1ccc(CN2CCC(Oc3ccc(C(=O)N4CCCC4)cc3)CC2)cc1	n	n	n	18.4µM	n	u
Cc1oc(-c2cccc(Cl)c2)nc1Cn1c(SCc2ccccc2F)nc2ccncc21	x	x	u	16.4µM	n	23.1µM
Cc1nnc(N/N=C/c2ccc(Br)cc2)n1N	u	23µM	u	u	16µM	n
CC(=O)Nc1nc2[nH]ccc2c(=O)[nH]1	n	n	n	n	n	n
CC(C)C[C@H]1CN([C@@H](CC(C)C)CN2CCCC2CN2C(=S)NC[C@@H]2Cc2ccc(O)cc2)C(=S)N1CC1CCCCC1 (stereo partly drawn)	n	n	u	u	n	u
COc1ccc(C(C)(O)c2nc(-c3cccc(C(C)C)c3)cs2)cc1 (stereo not drawn)	u	u	u	u	20µM	u
OC[C@@H](O)[C@H](O)[C@H](O)[C@@H](O)CO	x	x	x	n	x	n

Bioassay records from PubChem BioAssay.
